Among the data in PubChem BioAssay AID1852 (Sanford-Burnham Center for Chemical Genomics, 2009) are inhibition values, retold here.

The whole screen tested about 2,500 compounds, of which about 1,100 (44%) were called active. So high a share suggests a set chosen from earlier hits. Some of the results follow. Unmarked numbers belong to inactive results.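 How the source made its calls: active means inhibition above 50% at 4 µM in the single-point screen; inactive means inhibition of 50% or less.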

A word on the inhibition: it is the relative decrease from the control value, in per cent.

The test can be described thus: TNF-a-driven NF-kB reporter inhibitors, primary screen, selectivity assay for NOD1/NOD2 signaling inhibitor project, cell-based, HEK293T NF-kB-Luc, luminescence (AID 1852). The settings on record: TNF-a induced, 14 h, at 4 µM, hits give high values.
Regarding `CCOc1ccc(-c2csc3ncn(-c4ccc(OC)cc4)c(=O)c23)cc1`, the inhibition is 44%.
In the case of `O=C(/C=C/c1ccc([N+](=O)[O-])s1)N1CCCCC1` it was 54.6% (active); in that of `CC1CCCCC1NC(=O)/C(C#N)=C/C=C/c1ccccc1[N+](=O)[O-]` (centres undefined), 47.1%; in that of `Cc1ccc(C(C)NC(=S)NC2CCCCC2)cc1C` (centres undefined), 24.8%.
The value for `COCC1CCN(C(=O)c2cc(COc3ccc4ncccc4c3)on2)CC1` was 40.2%; that for `COc1ccc(-c2cn[nH]c2-c2ccc(O)cc2O)cc1` was 51% (active).
For the molecule `CC(C)C(=O)NC(c1cccs1)c1cc([N+](=O)[O-])c2cccnc2c1O` (centres undefined), the inhibition was 54.8% (active).
The value for `CCOc1cc(C)c(Cl)cc1S(=O)(=O)n1nnc2ccccc21` was 63.8% (active); that for `Cc1oc2c(F)c(F)c(F)c(F)c2c1S(=O)(=O)Nc1cccc(C(F)(F)F)c1` was 87.4% (active); that for `O=C(COc1cccc2ccccc12)Nc1ccc(Cl)cc1C(=O)O` was -62.6%.
With `CCn1cc([N+](=O)[O-])c(C(=O)N2N=C(c3ccc(OC)cc3OC)CC2c2ccccc2O)n1` (centres undefined), the inhibition is 86.6% (active).
The value for `O=C(c1[nH]ncc1-c1cccc(Br)c1)C1CO1` (centres undefined) was 33.6%; that for `Cc1ccc(C(C)C)c(OCc2ccc(C(=O)N/N=C/c3ccc(C(=O)O)cc3)cc2)c1` was 64.9% (active).
With `Cc1cc(Cl)c(S(=O)(=O)N2CCN(c3ccc(F)cc3)CC2)cc1OCC(=O)NC1CCCCC1`, the inhibition was 69.7% (active).
Consider `CN(/N=C/c1cc(Cl)cc(Cl)c1O)C(=S)NC(C)(C)C`, for which the inhibition was 82.6% (active).
Regarding `COc1ccc(-c2cn(-c3ccc(C)cc3C)c(=S)[nH]2)cc1OC`, the inhibition was 18.3%.
In the case of `Cn1c(-c2ccccc2)c(C(=O)CCl)c2ccccc21`, the inhibition is 76.3% (active).
In the case of `COc1ccc(C(C)=O)cc1Cn1c(=O)cc(C)[nH]c1=O` it was 40.6%; in that of `COc1ccc(-c2cc(=O)oc3cc(OC(=O)C4CCCCC4)c(Cl)cc23)cc1`, 95.3% (active).
In the case of `NC(=O)C1CCN(c2ccc(S(=O)(=O)N3CCC(Cc4ccccc4)CC3)cn2)CC1` it was 32.5%; in that of `O=C(CSc1nnc2c(n1)[nH]c1ccccc12)NC1CCCCC1`, 47%.
Regarding `C[C@@H](C(=O)NCc1ccccn1)[C@H]1C[C@]1(C)[C@H](NC(=O)OCc1ccccc1)c1ccccc1`, the inhibition was -9%.
The value for `COc1ccc(C(=O)Nc2ccccc2C(=O)N/N=C/c2ccccn2)cc1OC` was 102% (active); that for `CCOC(=O)c1csc(Nc2nc3ccc(F)cc3s2)n1` was 106% (active); that for `CC1CCc2c(sc(NC(=O)c3cccs3)c2C(=O)O)C1` (centres undefined) was -35.7%.
The value for `O=C(c1ccc(S(=O)(=O)Cc2cc(F)ccc2F)c([N+](=O)[O-])c1)N1CCCCC1` was -1.2%; that for `O=C(Nc1ccc(S(=O)(=O)Nc2ccc(F)cc2)cc1)c1ccc(CN2CCOCC2)cc1` was 61.1% (active); that for `CCN(CC)S(=O)(=O)c1ccc(NC(=O)Nc2cccc(C(F)(F)F)c2)cc1` was 10.5%.
In the case of `O=C1C(=O)N(c2nccs2)C(c2ccccc2)/C1=C(\O)c1ccc2c(c1)OCCO2` (centres undefined) it was 31.4%; in that of `Nc1ccc(Oc2cccc(Oc3ccc(N)cc3)c2)cc1`, 54.8% (active).
Turning to `CCSc1nsc(NC(=O)Nc2cccc(C(C)=O)c2)n1`, the inhibition was 30.4%.
In the case of `O=C(Nc1ccc(F)cc1)Nc1ccc(N2CCCC2)c(S(=O)(=O)Nc2ccccc2Cl)c1` it was 35.1%; in that of `CCOC(=O)c1sc(NC(=O)c2cc(-c3ccccc3)nc3ccccc23)c(C#N)c1C`, 80.3% (active); in that of `O=C(c1cc(COc2ccc3ncccc3c2)on1)N1CCCCCC1`, 31.2%.
In the case of `CC1CCc2c(sc(NC(=O)CSc3ncn[nH]3)c2C#N)C1` (centres undefined) it was 68.2% (active); in that of `Cc1ccc(NC(=O)Nc2nnc(-c3ccncc3)s2)cc1`, 27.4%.
In the case of `CCC(=O)NC(c1cccs1)c1cc([N+](=O)[O-])c2cccnc2c1O` (centres undefined) it was 86.2% (active); in that of `O=C(NC1CCCCC1)N1CCN(c2nc(-c3ccccc3)cs2)CC1`, 48.4%; in that of `CCN1CCN(S(=O)(=O)c2ccc(Cl)c(C(=O)Nc3cc(Cl)ccc3N3CCOCC3)c2)CC1`, 28.9%.
Take `NS(=O)(=O)c1ccc(Sc2nc3ccccc3s2)c([N+](=O)[O-])c1`: the inhibition is 35.3%.
In the case of `CC(C)(C)OC(=O)N[C@@H](Cc1ccccc1)c1nnc(S(=O)(=O)Cc2cccc(F)c2)o1` it was -10.8%.
In the case of `C=CC[n+]1c(-c2ccc(Cl)cc2Cl)csc1Nc1c(C)n(C)n(-c2ccccc2)c1=O` it was 28.9%; in that of `O=C(CN1C(=O)c2ccccc2S1(=O)=O)c1ccc2c(c1)OCCO2`, 95% (active).
The value for `Cc1cc(C)nc(N/N=C/c2c[nH]c3ccccc23)n1` was 29%; that for `CCOc1ccc(NC(=O)C2CCCN(S(=O)(=O)c3c(C)noc3C)C2)cc1` (centres undefined) was 49.2%; that for `CCOc1ccc(-c2nc(CSCC(=O)N3CCN(c4cccc(OC)c4)CC3)c(C)o2)cc1` was 49.3%.
Take `CCNC(=O)/C(C#N)=C/c1c(N2CCN(c3ccc(OC)cc3)CC2)nc2c(C)cccn2c1=O`: the inhibition is 15.3%.
The value for `Cc1cc(C)c(S(=O)(=O)/N=C2\C=C(Nc3ccc(C(=O)O)cc3)C(=O)c3ccccc32)c(C)c1` was 107% (active); that for `CC(=O)n1c(Cl)c(NC(=O)CCl)c2ccccc21` was 82.1% (active).
The value for `O=C(CCl)Nc1ccc(Sc2ccc(NC(=O)CCl)cc2)cc1` was 81.3% (active); that for `CC(=O)c1ccc(-n2c(C)c(C(C)=O)c3cc(O)ccc32)cc1` was 50.8% (active).
In the case of `CC1=CC(=O)C=C(C)C1=NOS(=O)(=O)c1ccccc1` it was 48.1%.
In the case of `COc1cccc(-c2nnc3n2N=C(C(C)(C)C)CS3)c1`, the inhibition was 96.3% (active).
Consider `O=C(NC(Nc1nc2ccc([N+](=O)[O-])cc2s1)(C(F)(F)F)C(F)(F)F)c1ccccc1Cl`, for which the inhibition was 85% (active).
Turning to `CCCNc1c(NS(=O)(=O)c2ccc(Br)cc2)c(=O)oc2ccccc12`, the inhibition was 11.2%.
The value for `Cc1cccnc1Nc1nc(-c2ccccn2)cs1` was 104% (active).
In the case of `Cc1ccc(C(=O)Nc2ncc([N+](=O)[O-])s2)cc1` it was 3.8%; in that of `COc1ccc(-c2csc(NC(=O)c3ccccc3NS(=O)(=O)c3ccc(F)c(F)c3)n2)cc1`, 82.3% (active); in that of `COc1ccc(-c2csc(NC(=O)C3=NN(c4ccccc4)C(=O)CC3)n2)cc1`, -64.2%.
